A number with no mark means an inactive call. Activity calls are given as the source filed them.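 Rule for the calls: active = inhibition at or above 50% relative to wild type and mutant plate controls; inactive = inhibition below 50%.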
Test: inhibitors of Chlamydomonas gravitaxis, primary screen, whole organism, Chlamydomonas reinhardtii, WT vs cilia-less mutant, absorbance, 96-well (AID 463189);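 note: 0% = wild type cc124 cells in DMSO and 100% = ciliumless bld1 mutant cells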
Settings: OD600 absorbance, 2 days, at 10 µM, active compounds read high

Structure (SMILES)	inhibition
CCCc1c(OCCCOc2ccc(OCC(=O)O)cc2)ccc(C(C)=O)c1O	0.316%
CN[C@H](CC(=O)O)C(=O)O	6.26%
OCC1O[C@H](O)C(Cl)C(O)C1O (some centres undefined)	4.68%
Cc1ccc(S(=O)(=O)N[C@@H](Cc2ccccc2)C(=O)CCl)cc1	-2.77%
CCCCC/C=C\CC(O)/C=C/c1cccc(CC(O)CCCCO)n1 (centres undefined)	-1.14%
CN(C(=O)CCCOc1ccc2[nH]c(=O)ccc2c1)C1CCCCC1	3.15%
OC[C@H]1O[C@@H](n2cnc3c(Nc4ccccc4)ncnc32)C(O)[C@H]1O (some centres undefined)	-0.892%
CN(C)CCC(c1ccc(Cl)cc1)c1ccccn1 (centres undefined)	9.56%
COc1cccc2c1[C@@H]1CN(CCCCn3c(=O)[nH]c4c(sc5ncc(-c6ccccc6)nc54)c3=O)C[C@@H]1CO2	4.24%
CN1CCCC1CCOC(C)(c1ccccc1)c1ccc(Cl)cc1 (centres undefined)	11.5%
CCCCCCCCCCCCCCCCCC(=O)OC(CC(=O)O)C[N+](C)(C)C (centres undefined)	6.23%
CC(N)=NCc1cccc(CN)c1	7.48%
Cc1ccccc1CNc1ncnc2c1ncn2C1OC(CO)C(O)C1O (centres undefined)	-2.9%
CCN(CC)CCOCCOC(=O)C1(c2ccccc2)CCCC1	5.28%
CN(C)CCC=C1c2ccccc2C=Cc2ccccc21	12.9%
C[C@](N)(Cc1ccc(O)cc1)C(=O)O	6.91%
CCCCOc1cc(CC2CNC(=O)N2)ccc1OC (centres undefined)	2.83%
NCCCS(=O)(=O)O	-4.87%
NC(=O)C1=CN(C2OC(COP(=O)(O)OP(=O)(O)OC[C@H]3O[C@@H](n4cnc5c(N)ncnc54)C(OP(=O)(O)O)[C@H]3O)C(O)C2O)C=CC1 (some centres undefined)	-0.493%
O=C1N(c2ccccc2)c2ccccc2C1(Cc1ccncc1)Cc1ccncc1	-3.34%

Structure (SMILES)	inhibition
OC[C@H]1O[C@@H](n2cnc3c(NC4CCCCC4)ncnc32)[C@H](O)[C@@H]1O	4.21%
CNCCC(Oc1ccccc1C)c1ccccc1 (centres undefined)	10.9%
CC(=O)[C@@]1(O)CC[C@H]2[C@@H]3CCC4=CC(=O)CC[C@]4(C)[C@H]3CC[C@@]21C	-1.04%
COC(=O)C(C)(N)Cc1ccc(O)cc1 (centres undefined)	9.13%
C[C@@H](CN1CCC(Cc2ccccc2)CC1)[C@@H](O)c1ccc(O)cc1	10.4%
c1ccc(CN2CCC3(CCCc4ccccc43)CC2)cc1	89% (active)
CC1CCN(CC[C@H]2CCCN2S(=O)(=O)c2cccc(O)c2)CC1	-12.1%
COc1cc(CNC(=O)CCCCCCC(C)C)ccc1O	-1.4%
CCCCCCCCCC[Si](C)(C)CCC(=O)NC(Cc1ccc(C)cc1)c1ccccc1 (centres undefined)	1.73%
CC(C)NC[C@H](O)COc1ccc(CC(N)=O)cc1	-3.21%
C[C@@H]1C(=O)NC2=Nc3cccc(Cl)c3CN21	1.72%
Nc1c2c(nc3ccccc13)CCCC2	-5.5%
CC#C[C@]1(O)CC[C@H]2[C@@H]3CCC4=CC(=O)CCC4=C3[C@@H](c3ccc(N(C)C)cc3)C[C@@]21C	1.39%
Nc1ccn([C@@H]2O[C@H](CO)[C@@H](O)[C@@H]2O)c(=O)n1	0.194%
O=C(O)c1cc([N+](=O)[O-])ccc1NCCCc1ccccc1	9.38%
O=C1CCC(N2C(=O)c3ccccc3C2=O)C(=O)N1 (centres undefined)	10.8%
COc1cc(C(O)CO)ccc1O (centres undefined)	1.74%
NC(=O)CC[C@H](N)C(=O)O	-13.2%
N#C/C(=C\c1ccc(O)c(O)c1)C(=O)NCc1ccccc1	-4.45%
